Results: PubChem BioAssay (NCATS)
Results filed as inconclusive are left out. Active and inactive are the calls of the source. The call rests on the fitted dose curve; in most records, active means well fitted curve in the direction sought with a large enough effect; inconclusive means small, poorly fitted or top-dose-only effect, or another doubt; inactive means no such curve, though single readings can be large; an effect the other way counts as inactive or inconclusive.

Tests used:
7G8 = assay: qHTS profiling for inhibitors of Plasmodium falciparum proliferation (AID 504749); further: nearly all actives have a fitted effect of over 60% in size; settings: P. falciparum in erythrocytes, SYBR Green DNA, 72 h; series mostly up to 12.8 µM
Procedure, shortened: (§1)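 P. falciparum-infected erythrocytes (0.3% parasitemia, 2.5% hematocrit) incubated with compound 72 h at 37 C, 5% CO2. Parasite DNA detected by SYBR Green after lysis, overnight at room temperature; normalised to 0.29 uM artemisinin and DMSO.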

ATS95 = assay: as above; settings: P. falciparum in erythrocytes, SYBR Green DNA, 72 h; series mostly up to 12.8 µM
Procedure, shortened: as §1

C2A = assay: as above; settings: P. falciparum in erythrocytes, SYBR Green DNA, 72 h; series mostly up to 12.8 µM
Procedure, shortened: as §1

CP217 = assay: as above; settings: P. falciparum in erythrocytes, SYBR Green DNA, 72 h; series mostly up to 12.8 µM
Procedure, shortened: as §1

CP237 = assay: as above; settings: P. falciparum in erythrocytes, SYBR Green DNA, 72 h; series mostly up to 12.8 µM
Procedure, shortened: as §1

CP252 = assay: as above; settings: P. falciparum in erythrocytes, SYBR Green DNA, 72 h; series mostly up to 12.8 µM
Procedure, shortened: as §1

CP268 = assay: as above; settings: P. falciparum in erythrocytes, SYBR Green DNA, 72 h; series mostly up to 12.8 µM
Procedure, shortened: as §1

CP269 = assay: as above; settings: P. falciparum in erythrocytes, SYBR Green DNA, 72 h; series mostly up to 12.8 µM
Procedure, shortened: as §1

CP286 = assay: as above; settings: P. falciparum in erythrocytes, SYBR Green DNA, 72 h; series mostly up to 12.8 µM
Procedure, shortened: as §1

CP291 = assay: as above; settings: P. falciparum in erythrocytes, SYBR Green DNA, 72 h; series mostly up to 12.8 µM
Procedure, shortened: as §1

CP305 = assay: as above; settings: P. falciparum in erythrocytes, SYBR Green DNA, 72 h; series mostly up to 12.8 µM
Procedure, shortened: as §1

CP335 = assay: as above; settings: P. falciparum in erythrocytes, SYBR Green DNA, 72 h; series mostly up to 12.8 µM
Procedure, shortened: as §1

DFO2036 = assay: as above; settings: P. falciparum in erythrocytes, SYBR Green DNA, 72 h; series mostly up to 12.8 µM
Procedure, shortened: as §1

DIV30 = assay: as above; settings: P. falciparum in erythrocytes, SYBR Green DNA, 72 h; series mostly up to 12.8 µM
Procedure, shortened: as §1

ECU = assay: as above; settings: P. falciparum in erythrocytes, SYBR Green DNA, 72 h; series mostly up to 12.8 µM
Procedure, shortened: as §1

HB3 = assay: as above; settings: P. falciparum in erythrocytes, SYBR Green DNA, 72 h; series mostly up to 12.8 µM
Procedure, shortened: as §1

P94_40 = assay: as above; settings: P. falciparum in erythrocytes, SYBR Green DNA, 72 h; series mostly up to 12.8 µM
Procedure, shortened: as §1

PC26 = assay: as above; settings: P. falciparum in erythrocytes, SYBR Green DNA, 72 h; series mostly up to 12.8 µM
Procedure, shortened: as §1

TAB165 = assay: as above; settings: P. falciparum in erythrocytes, SYBR Green DNA, 72 h; series mostly up to 12.8 µM
Procedure, shortened: as §1

[1] = qHTS Assay for Identification of Small Molecule Agonists for Thrombopoietin (TPO) Signaling Pathway (AID 917)
Procedure, shortened: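 Activators of TPO signaling were sought in murine Ba/F3 cells transfected with the human receptor, using a luciferase gene driven by the Glycoprotein IIb promoter; 24-hr compound exposure at 37 C alongside 26 pM TPO, in IL-3-free medium.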

Measured: Potency

CO[C@H]1C[C@@H](O[C@@H]2[C@H](C)[C@H](O[C@@H]3O[C@@H](C)C[C@@H](N(C)C)[C@@H]3O)[C@H](C)C[C@]3(CO3)C(=O)[C@H](C)[C@H](O)[C@H](C)[C@H](C)OC(=O)[C@@H]2C)O[C@@H](C)[C@H]1O
inactive: 7G8 | ATS95 | C2A | CP217 | CP237 | CP252 | CP268 | CP269 | CP286 | CP291 | CP305 | CP335 | DFO2036 | DIV30 | ECU | HB3 | P94_40 | PC26 | TAB165

CC1=C(C(=O)O)N2C(=O)[C@@H](NC(=O)[C@@H](N)c3ccccc3)[C@@H]2SC1
inactive: [1]

CC[C@H](NC(C)C)[C@H](O)c1ccc(O)c(O)c1
inactive: ATS95 | C2A | CP217 | CP237 | CP252 | CP268 | CP269 | CP286 | CP291 | CP305 | CP335 | DFO2036 | DIV30 | ECU | HB3 | P94_40 | PC26 | TAB165

CCN[C@@H]1C[C@H](C)S(=O)(=O)c2sc(S(N)(=O)=O)cc21
inactive: 7G8 | ATS95 | C2A | CP217 | CP237 | CP252 | CP268 | CP269 | CP286 | CP291 | CP305 | CP335 | DFO2036 | DIV30 | ECU | HB3 | P94_40 | PC26 | TAB165

CN(N=O)C(=O)N[C@H]1[C@@H](O)[C@H](O)[C@H](CO)O[C@@H]1O
inactive: 7G8 | ATS95 | C2A | CP217 | CP237 | CP252 | CP268 | CP269 | CP286 | CP291 | CP305 | CP335 | DFO2036 | DIV30 | ECU | HB3 | P94_40 | PC26 | TAB165

C[C@@H](COc1ccccc1)N(CCCl)Cc1ccccc1
inactive: [1]

CC(C)COC[C@H](CN(Cc1ccccc1)c1ccccc1)N1CCCC1
inactive: [1]

C[C@H](NCCc1ccc(O)cc1)[C@@H](O)c1ccc(O)cc1
inactive: [1] | 7G8 | ATS95 | C2A | CP217 | CP237 | CP252 | CP268 | CP269 | CP286 | CP291 | CP305 | CP335 | DFO2036 | DIV30 | ECU | HB3 | P94_40 | PC26 | TAB165

CC(=O)N(CC(O)CN(C(C)=O)c1c(I)c(C(=O)NC[C@@H](O)CO)c(I)c(C(=O)NC[C@@H](O)CO)c1I)c1c(I)c(C(=O)NC[C@@H](O)CO)c(I)c(C(=O)NC[C@@H](O)CO)c1I
inactive: 7G8 | ATS95 | C2A | CP217 | CP237 | CP252 | CP268 | CP269 | CP286 | CP291 | CP305 | CP335 | DFO2036 | DIV30 | ECU | HB3 | P94_40 | PC26 | TAB165

CC(C)(O/N=C(\C(=O)N[C@@H]1C(=O)N2C(C(=O)[O-])=C(C[n+]3ccccc3)CS[C@@H]12)c1csc(N)n1)C(=O)O
inactive: 7G8 | ATS95 | C2A | CP217 | CP237 | CP252 | CP268 | CP269 | CP286 | CP291 | CP305 | CP335 | DFO2036 | DIV30 | ECU | HB3 | P94_40 | PC26 | TAB165

C[N+]1(C)CCC[C@@H](OC(=O)C(O)(c2ccccc2)c2ccccc2)C1
inactive: 7G8 | ATS95 | C2A | CP217 | CP237 | CP252 | CP268 | CP269 | CP286 | CP291 | CP305 | CP335 | DFO2036 | DIV30 | ECU | HB3 | P94_40 | PC26 | TAB165

O=c1[nH]c(=O)n([C@@H]2C[C@H](O)[C@H](CO)O2)cc1I
inactive: 7G8 | ATS95 | C2A | CP217 | CP237 | CP252 | CP268 | CP269 | CP286 | CP291 | CP305 | CP335 | DFO2036 | DIV30 | ECU | HB3 | P94_40 | PC26 | TAB165

C[C@@](N)(Cc1ccc(O)cc1)C(=O)O
inactive: [1]

CC1(C)Oc2ccc(C#N)cc2[C@H](N2CCCC2=O)[C@H]1O
inactive: 7G8 | ATS95 | C2A | CP217 | CP237 | CP252 | CP268 | CP269 | CP286 | CP291 | CP305 | CP335 | DFO2036 | DIV30 | ECU | HB3 | P94_40 | PC26 | TAB165
